Records with an inconclusive call do not appear. Values without a mark were called inactive. Activity calls are given as the source filed them. Calls follow the shape of the dose curve; as a rule, active = well fitted cell-killing curve with a large enough effect; inconclusive = small, poorly fitted or top-dose-only effect, or effect the other way; inactive = flat fitted curve, though single readings scatter.
What follows are molecules tested on CASKI (assay: Primary qHTS to identify gynecologic anti-cancer compounds using libraries of approved drugs and bioactive compounds (AID 1345084; also: nearly all actives have a fitted effect of over 55% in size)). Settings: Gynecologic cancer cell panel viability, ATPlite luminescence, 48 h; series mostly up to 57.5 µM; activity change, negative = cytotoxicity: at the top concentration.
Procedure, shortened: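 Cytotoxicity screen measuring ATP content by luciferase luminescence. Each compound is applied at five concentrations for 48 h at 37 C with 5% CO2.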
% is scaled to controls: 0 for no effect and ±100 for the full control effect; potency is read from the fitted curve at half-maximal effect.

Structure (SMILES) | activity change, negative = cytotoxicity | Potency
CCC(COC)n1nnc2c(Nc3ccc(OC)cc3C)nc(C)cc21 (stereo not given) | 3.16% | –
NC1CCC(Nc2cc(-c3cccc(NCc4cccc(F)c4)n3)c(Cl)cn2)CC1 (stereo not given) | – | 0.891 µM (active)
O=C1C=CC2OC(c3ccccc3)C(O)C2O1 (stereo not given) | -6.46% | –
C/C=C/C1=CC2=C(CO1)C(=O)C(C)(O)C(OC(=O)c1c(C)cc(OC)cc1O)C2 (stereo not given) | -4.18% [at 38.5 µM] | –
COc1c2c(c(C)c3c1C(=O)OC3)OC1(C)CC(O)C34OC(OC)(CC(OC(C)=O)C3(C)C1C2)OC4(C)C (stereo not given) | 13.8% [at 25.3 µM] | –
C/C=C/c1ccc2c(c1)[C@@H](C)[C@H](c1ccc(O)cc1)O2 | -12.3% | –
CC(C)S(=O)(=O)N[C@H]1CCOC[C@@H]1c1ccc(-c2ccc(C#N)s2)cc1 | 4.47% | –
COc1ccc([C@H]2CNC(=O)C2)cc1OC1CCCC1 | 27.1% | –
N=c1nc2n(cc1F)C1OC(CO)C(O)C1O2 (stereo not given) | -6.41% | –
CC(C)CCC(=O)CC1c2ccccc2C(=O)N1c1ccc2ccc(Cl)nc2n1 (stereo not given) | -39.2% | –
CC1(C)CC[C@]2(C(=O)O[C@@H]3O[C@H](CO)[C@@H](O)[C@H](O)[C@H]3O)CC[C@]3(C)C(=CCC4[C@@]5(C)CC[C@H](O[C@@H]6O[C@H](C(=O)O)[C@@H](O)[C@H](O)[C@H]6O)C(C)(C)C5CC[C@]43C)C2C1 (stereo not given in full) | -0.46% [at 11.6 µM] | –
COc1ccc(CCC(=O)c2c(O)cc(O)cc2O[C@@H]2O[C@H](CO)[C@@H](O)[C@H](O)[C@H]2O)cc1 | 0.504% [at 25.3 µM] | –
C=C1C[C@]23C[C@H]1CC[C@H]2[C@@]12CC[C@H](O)[C@@](C)(C(=O)O1)[C@H]2[C@@H]3C(=O)O | 5.68% [at 38.5 µM] | –
CC(O)(CC(=O)O)CC(=O)OCc1ccc(O[C@@H]2O[C@H](CO)[C@@H](O)[C@H](O)[C@H]2O)cc1 (stereo not given in full) | 26% [at 25.3 µM] | –
C[C@@H]1CC[C@]2(C(=O)OC3OC(CO)C(O)C(O)C3O)CC[C@]3(C)C(=CCC4[C@@]5(C)CC[C@H](O)[C@](C)(C(=O)O)C5CC[C@]43C)C2[C@]1(C)O (stereo not given in full) | 2.52% [at 25.3 µM] | –
C[C@@]12CC[C@@H]3[C@@](CC[C@H]4[C@@]3(C)CCC[C@@]4(C)C(=O)O)(CC1=O)C2 | 3.41% | –
C=C1C(OC2OCC(O)C(O)C2O)CC2C(C)(C)C(O)CCC2(C)C1CC/C(C)=C\CO (stereo not given) | 16.8% [at 25.3 µM] | –
CC1(C)[C@@H](O)CC[C@]2(C)[C@H]3CC=C4[C@@H]5C[C@](C)(C(=O)O)CC[C@]5(C)CC[C@@]4(C)[C@]3(C)CC[C@@H]12 | 18.3% | –

Structure (SMILES) | activity change, negative = cytotoxicity | Potency
CC(CO)C1CCC2(C)CC3C(CO)CC(O)C3C(C)(O)C/C=C/12 (stereo not given) | 21.1% [at 38.5 µM] | –
CC/C=C\C/C=C\C/C=C\CCCCCCCC(=O)OCC(O)COC1OC(CO)C(O)C(O)C1O (stereo not given) | 4.23% [at 25.3 µM] | –
O=C1NC(=O)C(c2cn(-c3ccccc3)nc2-c2ccc(F)cc2)N1 (stereo not given) | -24.5% | –
CC1=C(C)C(=O)OC(C(C)C2CCC3C4C5OC5C5(O)CC(OC6OC(CO)C(OC7OC(C)C(O)C(O)C7O)C(O)C6O)CC(O)C5(C)C4CCC23C)C1 (stereo not given) | 11.3% [at 25.3 µM] | –
CN(C)C/C=C/C(=O)Nc1cccc(C(=O)Nc2ccc(Nc3nccc(-c4cccnc4)n3)cc2)c1 | – | 7.08 µM (active)
COc1cc(N)c(Cl)cc1C(=O)NC[C@@H]1CCN2CCC[C@@H]12 | 19.2% | –
CC(=O)OC1C[C@@]2(C)[C@@H](CC[C@@H](C)[C@]23Cc2c(O)cc4c(c2O3)CNC4=O)C(C)(C)[C@@H]1O (stereo not given in full) | 17% [at 25.3 µM] | –
C=C(C(=O)O)[C@H]1C[C@]2(C)[C@@H](O)CC[C@]23O[C@H]1C[C@@H]3C | 10.2% | –
C[C@H](Oc1ccc(S(C)(=O)=O)cc1C(=O)N1CCN(c2ncc(C(F)(F)F)cc2F)CC1)C(F)(F)F | -0.858% | –
O=C1NC(Cc2ccccc2)C(=O)N2CCCC12 (stereo not given) | -10.6% | –
O=C(NCc1ccccn1)Nc1nnc(-c2ccco2)o1 | -0.902% | –
CCCCNc1ncc2c(-c3ccc(F)cc3)nn(CC3CCC(N)CC3)c2n1 (stereo not given) | – | 10 µM (active)
CC1CCC2C(C(=O)O)=COC(O[C@@H]3O[C@H](CO)[C@@H](O)[C@H](O)[C@H]3O)C12 (stereo not given in full) | -43.8% [at 38.5 µM] | –
COc1c2ccoc2cc2oc(CO[C@@H]3O[C@H](CO)[C@@H](O)[C@H](O)[C@H]3O)cc(=O)c12 | 2.4% [at 38.5 µM] | –
C=C(C)C(=O)OC1C(OC(C)=O)/C(C=O)=C\CC/C(CO)=C/C2OC(=O)C(=C)C21 (stereo not given) | -1.81% [at 25.3 µM] | –
COc1cc(/C=C/C=O)cc(OC)c1O[C@@H]1O[C@H](CO)[C@@H](O)[C@H](O)[C@H]1O | 19.8% [at 38.5 µM] | –
Cc1cc(OCc2nc(-c3ccccc3Cl)cs2)ccc1OCC(=O)O | -4.57% | –
